Measurements as given in the supplement of paper PMC12282887.
± gives the standard deviation of the averaged measurements.

Assays:
Experiment in all cases: promoter activity interaction Z-score (Lux/OD deviation from empty-vector control); higher = stronger promoter induction by the compound
[1] = system: E. coli BW25113 acrABp lux reporter
Method in brief: (§1)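 E. coli BW25113 (wild type or marA, soxS or rob deletion) carrying low-copy luxCDABE promoter reporters grew in 40 µl LB Lennox in 384-well plates at 37°C. Each compound was tested at four 1:2 dilutions in biological duplicates. OD600 and luminescence were read every 30 min for 12 h. Areas were taken over 0–8 h (wild type) or 1–9 h (mutants), and wells below 10% of median growth area were removed. The score is the Z-transformed residual of growth-normalised luminescence fitted against the empty-vector control.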

[2] = system: E. coli BW25113 micFp lux reporter
Method in brief: as §1

[3] = system: E. coli BW25113 ompFp lux reporter
Method in brief: as §1

[4] = system: E. coli BW25113 robp lux reporter
Method in brief: as §1

[5] = system: E. coli BW25113 soxSp lux reporter
Method in brief: as §1

[6] = system: E. coli BW25113 tolCp lux reporter
Method in brief: as §1

[7] = 19.1 µg/ml, genetic background: wild type
[8] = 19.1 µg/ml, genetic background: ΔmarA
[9] = 19.1 µg/ml, genetic background: Δrob
[10] = 19.1 µg/ml, genetic background: ΔsoxS
[11] = 38.3 µg/ml, genetic background: wild type
[12] = 38.3 µg/ml, genetic background: ΔmarA
[13] = 38.3 µg/ml, genetic background: Δrob
[14] = 38.3 µg/ml, genetic background: ΔsoxS
[15] = 76.6 µg/ml, genetic background: wild type
[16] = 76.6 µg/ml, genetic background: ΔmarA
[17] = 76.6 µg/ml, genetic background: Δrob
[18] = 76.6 µg/ml, genetic background: ΔsoxS
[19] = 153.1 µg/ml, genetic background: wild type
[20] = 153.1 µg/ml, genetic background: ΔmarA
[21] = 153.1 µg/ml, genetic background: Δrob
[22] = 153.1 µg/ml, genetic background: ΔsoxS

## Nc1ccc(C(=O)O)c(O)c1 [4-Aminosalicylic acid]
[1]; [7]
  promoter activity interaction Z-score: -0.149 ± 0.057
[1]; [8]
  promoter activity interaction Z-score: -0.463 ± 0.94
[1]; [9]
  promoter activity interaction Z-score: -0.0648 ± 0.1
[1]; [10]
  promoter activity interaction Z-score: 0.0906 ± 0.23
[1]; [11]
  promoter activity interaction Z-score: -0.194 ± 0.071
[1]; [12]
  promoter activity interaction Z-score: -0.226 ± 0.02
[1]; [13]
  promoter activity interaction Z-score: 0.179 ± 0.24
[1]; [14]
  promoter activity interaction Z-score: 0.221 ± 0.28
[1]; [15]
  promoter activity interaction Z-score: -0.276 ± 0.035
[1]; [16]
  promoter activity interaction Z-score: -0.0192 ± 0.31
[1]; [17]
  promoter activity interaction Z-score: -0.218 ± 0.18
[1]; [18]
  promoter activity interaction Z-score: -0.00319 ± 0.25
[1]; [19]
  promoter activity interaction Z-score: -0.212 ± 0.19
[1]; [20]
  promoter activity interaction Z-score: 0.164 ± 0.025
[1]; [21]
  promoter activity interaction Z-score: 0.0189 ± 0.39
[1]; [22]
  promoter activity interaction Z-score: 0.952 ± 1.3
[2]; [7]
  promoter activity interaction Z-score: 0.127 ± 0.069
[2]; [8]
  promoter activity interaction Z-score: 0.157 ± 0.12
[2]; [9]
  promoter activity interaction Z-score: 0.223 ± 0.068
[2]; [10]
  promoter activity interaction Z-score: 0.335 ± 0.24
[2]; [11]
  promoter activity interaction Z-score: 0.103 ± 0.31
[2]; [12]
  promoter activity interaction Z-score: 0.0571 ± 0.12
[2]; [13]
  promoter activity interaction Z-score: 0.346 ± 0.16
[2]; [14]
  promoter activity interaction Z-score: 0.348 ± 0.31
[2]; [15]
  promoter activity interaction Z-score: 0.399 ± 0.11
[2]; [16]
  promoter activity interaction Z-score: 0.312 ± 0.014
[2]; [17]
  promoter activity interaction Z-score: 0.842 ± 0.12
[2]; [18]
  promoter activity interaction Z-score: 0.567 ± 0.32
[2]; [19]
  promoter activity interaction Z-score: 0.955 ± 0.34
[2]; [20]
  promoter activity interaction Z-score: 0.278 ± 0.066
[2]; [21]
  promoter activity interaction Z-score: 1.89 ± 0.16
[2]; [22]
  promoter activity interaction Z-score: 2.24 ± 0.04
[3]; [7]
  promoter activity interaction Z-score: -0.191 ± 0.28
[3]; [8]
  promoter activity interaction Z-score: -0.0337 ± 0.042
[3]; [9]
  promoter activity interaction Z-score: 0.485 ± 0.12
[3]; [10]
  promoter activity interaction Z-score: 0.498 ± 0.63
[3]; [11]
  promoter activity interaction Z-score: -0.538 ± 0.33
[3]; [12]
  promoter activity interaction Z-score: 0.43 ± 0.48
[3]; [13]
  promoter activity interaction Z-score: 0.92 ± 0.71
[3]; [14]
  promoter activity interaction Z-score: 0.203 ± 0.35
[3]; [15]
  promoter activity interaction Z-score: -0.751 ± 0.39
[3]; [16]
  promoter activity interaction Z-score: -0.414 ± 0.39
[3]; [17]
  promoter activity interaction Z-score: -0.49 ± 0.65
[3]; [18]
  promoter activity interaction Z-score: -0.5 ± 0.67
[3]; [19]
  promoter activity interaction Z-score: -0.516 ± 0.52
[3]; [20]
  promoter activity interaction Z-score: 0.0436 ± 0.35
[3]; [21]
  promoter activity interaction Z-score: 0.0977 ± 1
[3]; [22]
  promoter activity interaction Z-score: 0.625 ± 1.1
[4]; [7]
  promoter activity interaction Z-score: -0.222 ± 0.014
[4]; [8]
  promoter activity interaction Z-score: -0.199 ± 0.69
[4]; [9]
  promoter activity interaction Z-score: -0.314 ± 0.28
[4]; [10]
  promoter activity interaction Z-score: -0.201 ± 0.76
[4]; [11]
  promoter activity interaction Z-score: -0.158 ± 0.15
[4]; [12]
  promoter activity interaction Z-score: 0.308 ± 0.07
[4]; [13]
  promoter activity interaction Z-score: 0.333 ± 0.35
[4]; [14]
  promoter activity interaction Z-score: 0.11 ± 0.31
[4]; [15]
  promoter activity interaction Z-score: -0.0528 ± 0.63
[4]; [16]
  promoter activity interaction Z-score: -0.845 ± 0.11
[4]; [17]
  promoter activity interaction Z-score: -0.29 ± 0.49
[4]; [18]
  promoter activity interaction Z-score: -0.381 ± 0.64
[4]; [19]
  promoter activity interaction Z-score: -0.356 ± 0.24
[4]; [20]
  promoter activity interaction Z-score: 0.439 ± 0.5
[4]; [21]
  promoter activity interaction Z-score: -0.252 ± 0.99
[4]; [22]
  promoter activity interaction Z-score: 0.0401 ± 0.42
[5]; [7]
  promoter activity interaction Z-score: 0.0858 ± 0.3
[5]; [8]
  promoter activity interaction Z-score: 0.563 ± 0.097
[5]; [9]
  promoter activity interaction Z-score: 0.674 ± 0.079
[5]; [10]
  promoter activity interaction Z-score: 0.458 ± 0.71
[5]; [11]
  promoter activity interaction Z-score: -0.0504 ± 0.074
[5]; [12]
  promoter activity interaction Z-score: 0.547 ± 0.088
[5]; [13]
  promoter activity interaction Z-score: 0.688 ± 0.15
[5]; [14]
  promoter activity interaction Z-score: 0.377 ± 0.54
[5]; [15]
  promoter activity interaction Z-score: 0.102 ± 0.028
[5]; [16]
  promoter activity interaction Z-score: 0.199 ± 0.076
[5]; [17]
  promoter activity interaction Z-score: 0.581 ± 0.14
[5]; [18]
  promoter activity interaction Z-score: 0.29 ± 0.88
[5]; [19]
  promoter activity interaction Z-score: -0.173 ± 0.12
[5]; [20]
  promoter activity interaction Z-score: 0.349 ± 0.045
[5]; [21]
  promoter activity interaction Z-score: 0.403 ± 0.16
[5]; [22]
  promoter activity interaction Z-score: 0.259 ± 0.95
[6]; [7]
  promoter activity interaction Z-score: -0.487 ± 1.9
[6]; [8]
  promoter activity interaction Z-score: -1.05 ± 0.26
[6]; [9]
  promoter activity interaction Z-score: 1.71 ± 2
[6]; [10]
  promoter activity interaction Z-score: -0.0483 ± 0.2
[6]; [11]
  promoter activity interaction Z-score: -0.154 ± 1.3
[6]; [12]
  promoter activity interaction Z-score: -0.0748 ± 0.1
[6]; [13]
  promoter activity interaction Z-score: 0.149 ± 0.17
[6]; [14]
  promoter activity interaction Z-score: 0.687 ± 1.6
[6]; [15]
  promoter activity interaction Z-score: -0.119 ± 0.018
[6]; [16]
  promoter activity interaction Z-score: -0.241 ± 0.77
[6]; [17]
  promoter activity interaction Z-score: 1.64 ± 0.41
[6]; [18]
  promoter activity interaction Z-score: -0.423 ± 0.15
[6]; [19]
  promoter activity interaction Z-score: 0.606 ± 0.32
[6]; [20]
  promoter activity interaction Z-score: 0.0837 ± 0.18
[6]; [21]
  promoter activity interaction Z-score: 0.207 ± 0.77
[6]; [22]
  promoter activity interaction Z-score: 1.76 ± 0.4
